# Screens deposited in PubChem BioAssay by National Center for Advancing Translational Sciences (NCATS).
# NPC1 prom act: qHTS Assay for NPC1 Promoter Activators. Huh7 NPC1 promoter luciferase reporter, 24 h. Potency, µM (top dose mostly 9.22 µM), for inactives: at the top dose activation, most hits filed as activators. 320,000 compounds, 2.4% hits. AID 485313, 2010; note: % of control where 0% means no effect; nearly all actives have a fitted effect of over 60% in size
#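 Quantitative HTS used a cell-based reporter: Huh7 cells stably bearing the NPC1 promoter upstream of luciferase were treated with compounds for 24 h, and promoter activation was read as luminescence.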
# SMN2 splice up: qHTS Assay for Enhancers of SMN2 Splice Variant Expression. Potency, µM (series often up to 46.1 µM), inactives show at the highest dose activity change, positive = activation, hits mostly activators. 210,000 compounds, 2.8% hits. HEK293 SMN2-luciferase splicing reporter, luminescence, 30-36 h. AID 1458, 2008; note: % of control where 0% means no effect; nearly all actives have a fitted effect of over 55% in size
#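 HEK293 cells carry an SMN2 minigene-luciferase reporter in which exon 7 inclusion puts luciferase in frame. Cells were seeded at 2000 cells/well, attached for 10-12 hours, then exposed to compounds for 30-36 hours at 37C before ONE-Glo luminescence.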
# Rab9 promoter act: qHTS Assay for Rab9 Promoter Activators; Huh7 Rab9 promoter-luciferase reporter, luminescence, 24 h; Potency, µM (titrated, usually from 9.22 µM), without a hit: at the highest dose activation, negative = inhibition, most hits filed as activators; 320,000 compounds, 2.8% hits; AID 485297, 2010; note: % of control where 0% means no effect; nearly all actives have a fitted effect of over 60% in size
#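 Measured in stably transfected Huh7 cells bearing a Rab9 promoter–luciferase construct: 24 h compound treatment at 37 °C, followed by luminescence detection.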
# ELG1 DNA repair: qHTS screen for small molecules that inhibit ELG1-dependent DNA repair in human embryonic kidney (HEK293T) cells expressing luciferase-tagged ELG1; 330,000 compounds, 2.3% hits; HEK293T ELG1-luciferase reporter, luminescence, 16 h; DNA damage induced by 5-fluorouridine; Potency, µM (series often up to 46.1 µM), for inactives: at the top dose activity change, negative = inhibition, most hits filed as inhibitors; AID 504467, 2011; note: % is set by controls: 0 for no effect and ±100 for the full control effect; nearly all actives have a fitted effect of over 55% in size
#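 Overnight (16 hr) co-exposure of 2,000 cells/well to 5-fluorouridine and compound at 37 °C preceded detection. Luciferase was quantified via ONE-Glo luminescence; loss of signal denotes inhibition.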
# ELG1 genotoxic: qHTS screen for small molecules that induce genotoxicity in human embryonic kidney (HEK293T) cells expressing luciferase-tagged ELG1. HEK293T ELG1-luciferase reporter, luminescence, 16 h. Potency, µM (doses to about 46 µM), inactives show at the top dose activity change, positive = activation, hits mostly activators. 330,000 compounds, 1.3% hits. AID 504466, 2011; note: % of control where 0% means no effect; nearly all actives have a fitted effect of over 60% in size
#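 Screening used a luciferase reporter fused to human ELG1 in HEK293T cells. Luminescence was read on a CCD plate imager after 16 hr exposure and 30 min ONE-Glo incubation.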
# FLuc modulator: qHTS profiling assay for firefly luciferase inhibitor/activator using purifed enzyme and Km concentrations of substrates (counterscreen for miR-21 project) | Luciferin 4-monooxygenase (Photinus pyralis), P08659 | AID 588342, 2011 | Potency, µM (titrated, usually from 57.5 µM), for the others: top-dose activity change, negative = inhibition, most hits filed as inhibitors | 360,000 compounds, 6.9% hits | purified FLuc, Km substrates, luminescence inhibition;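 note: plate controls were vehicle for no effect and reference inhibitor for full effect; nearly all actives have a fitted effect of over 55% in size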
# Target sequence (P08659 whole entry, looked up): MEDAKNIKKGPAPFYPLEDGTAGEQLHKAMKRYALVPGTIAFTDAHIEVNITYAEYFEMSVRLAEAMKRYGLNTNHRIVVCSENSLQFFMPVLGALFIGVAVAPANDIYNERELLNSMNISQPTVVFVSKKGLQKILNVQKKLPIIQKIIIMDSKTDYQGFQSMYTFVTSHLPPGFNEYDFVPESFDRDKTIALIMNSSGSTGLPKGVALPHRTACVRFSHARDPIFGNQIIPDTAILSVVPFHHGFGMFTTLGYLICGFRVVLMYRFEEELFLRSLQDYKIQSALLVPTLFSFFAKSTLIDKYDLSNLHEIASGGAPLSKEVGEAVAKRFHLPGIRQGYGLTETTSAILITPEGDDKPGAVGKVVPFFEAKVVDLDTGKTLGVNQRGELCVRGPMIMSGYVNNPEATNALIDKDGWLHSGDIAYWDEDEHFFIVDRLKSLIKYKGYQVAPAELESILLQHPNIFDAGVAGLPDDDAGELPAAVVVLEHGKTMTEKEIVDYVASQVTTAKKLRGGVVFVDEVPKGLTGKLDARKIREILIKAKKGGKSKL
#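 Purified P. pyralis luciferase (10nM final) with 10uM D-luciferin and 10uM ATP (Km levels) in 50mM Tris acetate pH 7.5, 10mM Mg acetate, 0.01% Tween-20, 0.05% BSA; qHTS 6-point titration, ~60 µM downward; luminescence read.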
# * = called active by the depositor; ? = inconclusive; . = no result shown; [ ] = remark or other dose. Sampled rows, rich in hits. Any-hit rate of the full collection: about 9.2%. Calls come from the whole dose curve; as a rule, active = well fitted curve in the direction sought with a large enough effect; inconclusive = small, poorly fitted or top-dose-only effect, or another doubt; inactive = no such curve, though single readings can be large; an effect the other way counts as inactive or inconclusive. Potency is the fitted concentration of half-maximal effect.
SMILES,NPC1 prom act,SMN2 splice up,Rab9 promoter act,ELG1 DNA repair,ELG1 genotoxic,FLuc modulator
CCOC(=O)CSc1nc(N2CCOCC2)c2c(c1C#N)CC(C)(C)OC2,-3%,.,-10%,2.1µM*,-7%,0%
Cn1cccc1C(=O)OCC(=O)Nc1ccc2[nH]c(=O)[nH]c2c1,.,.,.,?,4%,.
COc1ccc(/C=N/NC(=O)c2ccc3c(c2)OCO3)c(C(=O)O)c1OC,-2%,.,0%,7%,3%,-8%
Cc1ccc(N2C(=O)Nc3cc(Cl)c(Cl)cc3N2O)cc1Cl,-1%,-19%,0%,-2%,1%,17µM*
CN(C)c1ccc(CN(CC2CCCO2)C(=O)c2ccc(Br)cc2)cc1 (stereo not given),.,-5%,.,.,.,2%
Cc1cccc(NC(=O)CSc2nnc(NC(=O)c3ccco3)s2)c1,0%,22%,18%,?,-5%,13µM*
CCCCSc1ncc(C(=O)OCC)c(N)n1,?,5µM*,3.2µM*,?,?,3.8µM*
CCCc1cc(=O)n2c([nH]c3ccccc32)c1C#N,20%,-3%,?,?,1%,6.7µM*
Cc1ccc(NC(=O)c2cnccn2)cc1,2.5µM*,6.3µM*,3.2µM*,?,?,?
CCN1C(=O)/C(=C/c2cnn(CC)c2C)SC1=S,1%,-4%,1%,?,?,?
CC(=O)NNc1nc2ccccc2s1,1%,-24%,4%,1%,-1%,3%
CCOC(=O)N/N=C\c1ccc(OC/C=C/c2ccccc2)c(OC)c1,3%,.,8%,10%,-6%,12µM*
COc1ccc(-c2ccc3c(N)c(C(=O)c4ccc(OC)c(OC)c4)sc3n2)cc1,10%,19%,15%,?,16%,-9%
N#C/C(=C\Nc1ccccn1)C(=O)C1CC1,.,-7%[9.22 µM],.,.,.,.
Cc1cccc(C)c1NC(=O)c1c(O)c2ccccc2[nH]c1=O,-1%,.,4%,7%,-3%,2%
CC1(C(=O)N/N=C/c2ccc3c(c2)OCO3)CC1(Br)Br (stereo not given),2%,.,13%,14%,2%,-14%
COc1ccc(-c2nc(SCC(=O)c3ccc(OC)c(Br)c3)n[nH]2)cc1,.,.,.,.,.,0%
CCC(=O)N1CCc2cc(S(=O)(=O)NCCC(=O)Nc3ccc(C)cc3C)ccc21,.,1%,.,.,.,-4%
CCCCn1nc(C(=O)N(C)CC(=O)Nc2ccc(F)c(F)c2F)ccc1=O,.,.,.,24%,-1%,.
COc1ccc(Cc2nc(C(=O)NCc3ccccc3OC)cs2)cc1,-5%,-14%,-3%,-7%,-2%,-12%
O=C(OCC(=O)c1cccc2ccccc12)c1ccc(CO)cc1,?,.,22%,?,17%,12µM*
Cc1ccc(CNC(=O)c2cc(-c3ccc(Cl)cc3)on2)cc1,.,.,.,.,.,-1%
CSc1nc2sc3c(c2c(=O)n1Cc1ccccc1)CCC(C(C)(C)C)C3 (stereo not given),.,-1%,.,.,.,?
O=C1Cc2ccccc2C(=O)N1OCc1ccc(Cl)cc1Cl,4%,12%,3%,21%,5%,24µM*
CC(C)(C)NC(=O)NCCc1ccccc1,1.4µM*,.,4µM*,?,?,21µM*
SMILES,NPC1 prom act,SMN2 splice up,Rab9 promoter act,ELG1 DNA repair,ELG1 genotoxic,FLuc modulator
Cc1nc2c(-c3ccccc3)c(C)nn2c(N)c1-c1ccccc1,2.2µM*,13µM*,1.6µM*,?,?,1.1µM*
Cc1nc(OCC(C)C)c2sc3nc4c(cc3c2n1)COC(C)(C)C4,1.8µM*,.,1.4µM*,?,?,9.5µM*
N#CCCCS(=O)(=O)c1nnnn1-c1ccc(F)cc1Br,.,1%,.,.,.,.
N#Cc1c(N2CCOCC2)nsc1-c1ccc(C(F)(F)F)cc1,?,.,?,?,?,7.6µM*
CCCCn1c2c(c(=N)c3ccccc31)CCC2,-34%,.,-39%,1.6µM*,-10%,0%
Cc1c(C(=O)Nc2cccnc2Cl)oc2ccccc12,2.5µM*,.,3.2µM*,?,?,?
COc1ccc(CN(C)Cc2cc(=O)oc3cc(C)c(C(C)C)cc23)cc1OC,0%,.,5%,18µM*,-4%,0%
Cc1ccc(C(=O)Nc2cc3ccccc3oc2=O)cc1,0.71µM*,.,?,?,?,0.076µM*
Cc1ccc(C(=O)NCCCc2ccccc2)c(Cl)c1,2.5µM*,.,2.2µM*,?,?,8.5µM*
COc1ccc(CCNC(=O)c2cc(C(=O)c3cc(C)ccc3O)cn(CCc3ccc(OC)cc3)c2=O)cc1,-4%,-44%,-1%,13µM*,-7%,2%
NC(=O)CSc1oc(-c2ccco2)nc1S(=O)(=O)c1ccc(Br)cc1,-1%,0%,-4%,1%,-4%,-2%
COc1cccc(CNc2ncnc3ccc(-c4c(C)noc4C)cc23)c1,-5%,.,-2%,24%,?,3%
Cc1cc(N=Cc2c(CO)cnc(C)c2O)c(N=Cc2c(CO)cnc(C)c2O)cc1C.[Zn],.,-15%[9.22 µM],.,.,.,.
CCCCc1nc2cc(C(=O)N3CCN(c4cnccn4)CC3)ccc2o1,-2%,.,-1%,10%,-1%,3%
O=C(/C=C/c1ccc([N+](=O)[O-])cc1)c1ccco1,-10%,.,4%,-12%,-2%,-7%
CCOC(=O)N1CCN(C(=O)CSc2nnc(-c3ccc(C(C)(C)C)cc3)o2)CC1,-1%,-12%,-1%,-8%,0%,3.4µM*
CCN(CC)S(=O)(=O)c1ccc2oc(Nc3ccccc3)nc2c1,?,.,?,?,?,15µM*
